Compound activity (PubChem BioAssay)
An excerpt weighted towards active compounds, which were near 6% of everything screened.
Luciferase inh: firefly luciferase inhibition; purified firefly luciferase, luminescence, 8 min; hit rate 2.2% among 72,000; Potency, µM (doses to about 57.1 µM), most hits filed as inhibitors; P08659; note: nearly all actives have a fitted effect of over 40% in size
Target sequence (P08659 whole entry, looked up): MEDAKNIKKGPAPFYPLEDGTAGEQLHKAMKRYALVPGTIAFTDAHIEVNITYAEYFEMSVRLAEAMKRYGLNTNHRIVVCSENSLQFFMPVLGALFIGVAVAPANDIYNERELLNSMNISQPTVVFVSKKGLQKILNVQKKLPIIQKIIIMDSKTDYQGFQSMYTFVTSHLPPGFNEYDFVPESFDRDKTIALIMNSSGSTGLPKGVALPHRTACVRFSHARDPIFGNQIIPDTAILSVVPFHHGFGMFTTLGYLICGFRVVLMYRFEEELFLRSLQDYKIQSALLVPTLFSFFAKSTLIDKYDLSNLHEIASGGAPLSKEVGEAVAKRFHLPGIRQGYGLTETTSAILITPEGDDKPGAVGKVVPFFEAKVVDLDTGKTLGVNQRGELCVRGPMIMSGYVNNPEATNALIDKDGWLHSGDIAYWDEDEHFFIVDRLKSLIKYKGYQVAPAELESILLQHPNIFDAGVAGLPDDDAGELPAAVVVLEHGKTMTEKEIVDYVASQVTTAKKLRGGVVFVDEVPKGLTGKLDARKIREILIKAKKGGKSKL
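Here, luciferase activity is measured as luminescence following an 8 min room-temperature reaction at 10 uM ATP, pH 7.2. Every library sample is titrated.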
Pol III holo inh: inhibitors of bacterial DNA polymerase III holoenzyme. reconstituted DNA polymerase III holoenzyme replication, biochemical. Potency, µM (top dose mostly 57.1 µM). hit rate 0.25% among 71,000
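Reconstituted *E. coli* holoenzyme (0.35 nM Pol III, 1 nM beta, 154 nM SSB, 2 nM primase) was preincubated with compound for 15 min at RT. Synthesis on 1.4 nM ssM13Gori ran 35 min, then was stopped with PicoGreen/EDTA and read as dsDNA fluorescence.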
PK Bst: modulators of Bacillus stearothermophilus pyruvate kinase. Potency, µM. hit rate 1.2% among 51,000. purified pyruvate kinase, luminescence ATP production; ribose 5-phosphate activator present at AC10. AID 361; in the data active = potency below about 11 µM; inconclusive = mostly about 12 µM to 25 µM;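 the screen sought inhibitors and activators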
ERK AVP block: blocks ERK signaling stimulated by vasopressin | HEK293-V1b, vasopressin-stimulated pERK AlphaScreen | Potency, µM (titrated, usually from 57.5 µM), hits mostly inhibitors | hit rate 0.99% among 72,000 | AID 995; note: nearly all actives have a fitted effect of over 55% in size
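Phosphorylated ERK1/2 detected via AlphaScreen bead proximity in lysates of V1b-expressing HEK293 cells given 25 nM vasopressin for 5 min after 30 min compound exposure (37 °C). AC50 from Hill equation; basal DMSO 0%, vasopressin 100%.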
15-hLO inh: 15-hLO (ALOX15) enzyme inhibition; P16050; purified 15hLO-1, xylenol orange hydroperoxide absorbance; Potency, µM (titrated, usually from 57.1 µM), actives largely listed as inhibitors; hit rate 1.4% among 74,000; AID 887; note: nearly all actives have a fitted effect of over 55% in size
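Purified human 15hLO-1 (40 nM) in 25 mM Hepes pH 7.5, 0.01% Triton X-100, preincubated 15 min RT with compound, then 50 uM arachidonic acid for 6 min. Hydroperoxide read by ferrous/xylenol orange, 30 min; 573/405 nm absorbance ratio gave progress.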
Tau filament bind: tau filament binding | recombinant tau filaments, thioflavin S fluorescence, 15 h; filaments grown with octadecylsulfate alongside compound | Potency, µM (series often up to 57.1 µM) | hit rate 2% among 71,000 | AID 596;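 note: actives lower thioflavin S fluorescence by blocking filaments or displacing dye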
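Tau 2 uM in ThS buffer dispensed; compound added; 60 uM ODS added (finals 1 uM tau, 30 uM ODS); 15 h 37 C; fluor ex450/em510.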
A number is an active result; [ ] = dose if it differs, or a comment. Unless noted, calls come from the whole dose curve; as a rule, active = well fitted curve in the direction sought with a large enough effect; inconclusive = small, poorly fitted or top-dose-only effect, or another doubt; inactive = no such curve, though single readings can be large; an effect the other way counts as inactive or inconclusive.

[O-][N+](CCO)(CCO)c1ncnc2nc[nH]c12 was read as Luciferase inh inactive[11.4 µM], Pol III holo inh inactive[11.4 µM], ERK AVP block inactive[11.5 µM], 15-hLO inh inactive[11.4 µM] and Tau filament bind inactive[11.4 µM].
Screening Cc1cc(C(=O)Nc2ccccn2)cs1 returned Luciferase inh 12.6µM, Pol III holo inh inactive, ERK AVP block inactive, 15-hLO inh inactive and Tau filament bind inactive.
`CCOC(=O)c1csc(Nc2nc3ccc(F)cc3s2)n1` gave Luciferase inh inactive, Pol III holo inh inactive, PK Bst 1.18, ERK AVP block inactive, 15-hLO inh inactive and Tau filament bind inactive.
`O=C(COc1ccc(Cl)cc1Cl)Nc1ccccn1` gave Luciferase inh 0.0794µM, Pol III holo inh inactive, PK Bst 0.131, ERK AVP block inactive, 15-hLO inh inactive and Tau filament bind inactive.
COc1cc(-n2nc(C)c3c2OC(N)=C(C#N)C3c2ccccc2)c(Cl)c(Br)c1O (configuration not stated) was read as Luciferase inh inactive, Pol III holo inh inactive, PK Bst inactive, ERK AVP block 31.6µM, 15-hLO inh inactive and Tau filament bind 25.1µM.
For COc1ccc(C(=O)Nc2ccc(OC)c(OC)c2)cc1 the results were Luciferase inh 25µM, Pol III holo inh inactive, PK Bst inactive, ERK AVP block inactive, 15-hLO inh inactive and Tau filament bind inactive.
`CC(C)(C)n1ncc2c(=O)n(Cc3c(F)cccc3Cl)cnc21` gave Luciferase inh inactive, Pol III holo inh inactive, PK Bst 9.9, ERK AVP block inconclusive, 15-hLO inh inactive and Tau filament bind inactive.
`CCCCCCc1ccc(-c2ncc(N)cn2)cc1` gave Luciferase inh inactive, Pol III holo inh inactive, ERK AVP block inactive, 15-hLO inh inactive and Tau filament bind 25.1µM.
Screening N#Cc1c(NC(=O)CCC(=O)O)ccc2ccccc12 returned Luciferase inh inactive[11.4 µM], Pol III holo inh inactive[11.4 µM], ERK AVP block inactive[11.5 µM], 15-hLO inh inactive[11.4 µM] and Tau filament bind inactive[11.4 µM].
For Cc1ccc(C(=O)CSC2=C(C#N)C(c3ccco3)C3=C(CC(C)(C)CC3=O)N2)cc1 (configuration not stated) the results were Luciferase inh inactive, Pol III holo inh inactive, PK Bst inactive, ERK AVP block inactive, 15-hLO inh inactive and Tau filament bind inactive.
Screening CN1CCc2c(cc(O)c(O)c2Cl)[C@H](c2cccc(Cl)c2)C1 returned Luciferase inh inactive, Pol III holo inh inactive, ERK AVP block inactive, 15-hLO inh 16µM and Tau filament bind inactive.
For COc1ccc(CC(NC(C)=O)C(=O)NC2CCN(c3nc(C)cc(C)c3C#N)CC2)c(OC)c1 (configuration not stated) the results were Luciferase inh inactive, Pol III holo inh inconclusive, PK Bst inactive, ERK AVP block inactive, 15-hLO inh 25.1µM and Tau filament bind inactive.
`CCOC(=O)C[C@@H](C(=O)OCC)[C@@H]1CCCCC1=O` gave Luciferase inh inactive[11.4 µM], ERK AVP block inactive[11.5 µM] and 15-hLO inh inactive[11.4 µM].
Screening COc1ccc(C(=O)c2ccccc2O)c(O)c1 returned Luciferase inh inactive, Pol III holo inh inactive, ERK AVP block inactive, 15-hLO inh inconclusive and Tau filament bind inactive.
For O=C(c1ccco1)N1CCC2(CCN(Cc3ccccc3)CC2)CC1 the results were Luciferase inh inactive[11.4 µM], Pol III holo inh inactive, ERK AVP block inactive, 15-hLO inh inactive and Tau filament bind inactive.
Screening CCCCCCc1c(O)c2ccccc2[nH]c1=O returned Luciferase inh inactive, Pol III holo inh inactive, PK Bst inactive, ERK AVP block inactive, 15-hLO inh inactive and Tau filament bind inactive.
For O=C(CCCCCN1C(=O)c2ccccc2C1=O)NCc1ccco1 the results were Luciferase inh inactive, Pol III holo inh inactive, PK Bst inactive, ERK AVP block inactive, 15-hLO inh inactive and Tau filament bind inactive.
For COc1cccc(-c2nc(NCc3ccccc3)c3ccccc3n2)c1 the results were Luciferase inh inactive[2.29 µM], Pol III holo inh inactive, ERK AVP block inconclusive, 15-hLO inh inactive and Tau filament bind inactive.
For CCOc1ccc(NS(=O)(=O)c2ccc3[nH]cc(C(=O)NC(C)CC)c(=O)c3c2)cc1 (configuration not stated) the results were Luciferase inh inactive, Pol III holo inh inactive, PK Bst inactive, ERK AVP block inactive, 15-hLO inh 25.1µM and Tau filament bind inactive.
Screening COc1ccccc1-c1nc(N(C)C)c2ccccc2n1 returned Luciferase inh inactive[2.29 µM], Pol III holo inh inactive, ERK AVP block inactive, 15-hLO inh inconclusive and Tau filament bind 15.8µM.
For COc1ccc([C@@H]2[C@H]3CN(C(C)=O)CC=C3C(C#N)=C(N)C2(C#N)C#N)c2ccccc12 the results were Luciferase inh inactive, Pol III holo inh inactive, PK Bst inactive, ERK AVP block inactive, 15-hLO inh 13µM and Tau filament bind inactive.
`Cc1noc(C(=O)Nc2ccc3c(c2)OCO3)c1Cl` gave Luciferase inh 12.6µM, Pol III holo inh inactive, ERK AVP block inactive, 15-hLO inh inactive and Tau filament bind 10µM.
For CNc1ncncc1-c1ccccc1C(F)(F)F the results were Luciferase inh inactive[2.29 µM], Pol III holo inh inactive, ERK AVP block inconclusive, 15-hLO inh inconclusive and Tau filament bind inactive.
Screening CC(C)CCNC(=O)NC(=O)CSc1nnc(COc2ccccc2Cl)o1 returned Luciferase inh inactive, Pol III holo inh inactive, PK Bst inactive, ERK AVP block inactive, 15-hLO inh inactive and Tau filament bind inactive.
For CCC1C2CN(C(C)=O)CC=C2C(C#N)=C(N)C1(C#N)C#N (configuration not stated) the results were Luciferase inh inactive, Pol III holo inh inactive, PK Bst inactive, ERK AVP block inactive, 15-hLO inh inactive and Tau filament bind inactive.
COc1ccc(NC(=O)N2CCCc3ccccc32)cc1 was read as Luciferase inh inactive, Pol III holo inh inactive, ERK AVP block inactive, 15-hLO inh inactive and Tau filament bind inactive.
Screening COc1ccc(-c2nnc(NC(=O)c3cc(C)on3)s2)cc1 returned Luciferase inh inactive, Pol III holo inh inactive, ERK AVP block inactive, 15-hLO inh inactive and Tau filament bind inactive.
Screening COC(=O)c1c(-c2cccs2)csc1NC(=O)c1cccnc1 returned Luciferase inh inactive, Pol III holo inh inactive, PK Bst 7.7, ERK AVP block inactive, 15-hLO inh inactive and Tau filament bind inactive.
Screening O=c1c2[nH]c3ccccc3c2ncn1CCC1=CCCCC1 returned Luciferase inh inactive, Pol III holo inh inactive, PK Bst inactive, ERK AVP block inactive, 15-hLO inh inactive and Tau filament bind inactive.
O=C(COc1ccc(Cl)cc1Cl)NC1CCSC1=O (configuration not stated) was read as Luciferase inh 25.1µM, Pol III holo inh inactive, ERK AVP block inactive, 15-hLO inh inactive and Tau filament bind inactive.
Cc1ccc(C(=O)Nc2nc3ccc(S(C)(=O)=O)cc3s2)s1 was read as Luciferase inh 3.2µM, Pol III holo inh inactive, PK Bst inactive, ERK AVP block inactive, 15-hLO inh inactive and Tau filament bind inactive.
`CCCCn1nc(NC(=O)c2cccs2)c2cc3cc(OC)ccc3nc21` gave Luciferase inh inconclusive, Pol III holo inh inactive, ERK AVP block inactive, 15-hLO inh inconclusive and Tau filament bind inactive.
COc1ccc(-c2noc(-c3ccccc3Cl)n2)cc1OC was read as Luciferase inh 16µM, Pol III holo inh inactive, PK Bst inactive, ERK AVP block inactive, 15-hLO inh inactive and Tau filament bind inactive.
